Data from PubChem BioAssay AID651812 (National Center for Advancing Translational Sciences (NCATS), 2012).
Screen size: about 2,100 compounds; about 650 (31%) were called active. About 16% were inconclusive and are not listed. The list shows a part of the results. A number with no mark means an inactive call. The call rests on the fitted dose curve; in most records, active means well fitted inhibition curve with a large enough effect; inconclusive means small, poorly fitted or top-dose-only effect; inactive means flat fitted curve, though single readings scatter.

Assay: qHTS for inhibitors of Vif-A3G interactions: Cherry picks; further: nearly all actives have a fitted effect of over 80% in size; on activity, negative = fluorescence increase: % of control where 0% means no effect
Conditions: HeLa A3G-eYFP + Vif (tagged APOBEC3G with the HIV-1 protein that degrades it), 24 h; Potency: eYFP fluorescence increase; series mostly up to 36.9 µM; activity, negative = fluorescence increase: at the top concentration
Method in brief: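 Cherry-picked compounds tested at several concentrations on A3G-eYFP/Vif HeLa cells for 24 hours; loss of Vif-driven degradation read as eYFP fluorescence by cytometric plate imaging, 488 nm excitation, 500-530 nm emission.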
Potency means the concentration at half of the fitted maximal effect.

Row | SMILES | activity, negative = fluorescence increase | Potency
1 | COC(=O)c1ccc(Nc2c([N+](=O)[O-])ccc3nonc23)cc1 |  | 20.6 µM (active)
2 | CCOC(=O)N1CCN(/C=C(\C#N)c2nc3ccccc3s2)CC1 |  | 18.4 µM (active)
3 | COc1ccc(NC(=O)C2(C)Cc3c(-c4cccc(NC(C)=O)c4)ccnc3O2)cc1 (stereo not drawn) | -11.1% | 
4 | O=C(c1cc([N+](=O)[O-])ccc1N1CCCCC1)N1CCc2ccccc21 | 0.913% | 
5 | Cc1c(C(=O)N2CCOCC2)[nH]c2c1C(=O)CC(c1ccccc1Cl)C2 (stereo not drawn) | -6.27% | 
6 | CC(=O)c1cc2c(cc1NS(=O)(=O)c1ccc(C)cc1)OCCO2 | -0.455% | 
7 | COc1cc(/C=C2/SC(=S)N(CC3CCCO3)C2=O)ccc1O (stereo not drawn) |  | 18.4 µM (active)
8 | FC(F)(F)c1ccccc1NC(=S)NN=C1CCCCCC1 | -18% [at 46.1 µM] | 
9 | CCOC(=O)N1CCN(C(=O)c2cc(-c3ccc(OCC)cc3)nc3ccccc23)CC1 | 0.415% | 
10 | CCCN(CCC)c1ccc(/C=C/c2ccnc3ccccc23)cc1 |  | 20.6 µM (active)
11 | Cc1ccc(C(=O)NC(=C(Cl)Cl)S(=O)(=O)c2ccc(Cl)cc2)cc1 | -21.2% | 
12 | CCOC(=O)c1[nH]c(C)c(C(=O)Nc2ccccc2C)c1C | -1.23% | 
13 | Cc1cc(C(=O)N/N=C/c2ccc3c(c2)OCO3)c2ccccc2n1 | -8.89% | 
14 | Nc1[nH]c2cc([N+](=O)[O-])ccc2c1-c1ccccn1 |  | 8.2 µM (active)
15 | C/C(CCC(C)C)=N\NC(=S)NCc1ccccc1 | 4.1% [at 46.1 µM] | 
16 | COc1ccc(NC2=CC(=O)CC(c3ccccc3)C2)c(OC)c1 (stereo not drawn) | 0.141% | 
17 | CN(C)c1ccc2nc3c(=O)[nH]c(=O)nc-3n(CC(O)C(O)C(O)CO)c2c1 (stereo not drawn) | 1.05% [at 46.1 µM] | 
18 | Cc1cc(NC(=O)CSc2nc(-c3cccs3)nc3ccccc23)no1 | -19.4% | 
19 | COc1ccc2nc(NC(=O)Nc3ccccc3OC)sc2c1 | 0.903% | 
20 | O=[N+]([O-])c1ccc(N/N=C/c2c[nH]c3ccccc23)c(S(=O)(=O)Nc2ccc(Cl)cc2)c1 |  | 18.4 µM (active)
21 | O=C(Nc1ccccc1OC(=O)c1ccccc1)c1ccccc1 | -13.5% | 
22 | O=c1[nH]c(/C=C/c2cccc3ccccc23)nc2ccccc12 |  | 18.4 µM (active)
23 | COc1ccc(-c2n[nH]c(C)c2-c2ccc(OC)c(OC)c2)c(O)c1 | -8.88% | 
24 | CN(C)CCN(C(=O)/C=C/c1cccs1)c1nc2c(F)cc(F)cc2s1 | -2.76% [at 46.1 µM] | 

Row | SMILES | activity, negative = fluorescence increase | Potency
25 | CC1(C)COC(Cn2c3ccccc3c3ccccc32)O1 (stereo not drawn) | -5.66% | 
26 | O=C(Oc1ccc(Cl)c2cccnc12)c1ccco1 | 1.78% | 
27 | O=S(=O)(Nc1nc2n(n1)C(c1ccccc1)C=C(c1ccc(Cl)cc1)N2)c1ccccc1 (stereo not drawn) |  | 18.4 µM (active)
28 | COc1ccc(-c2cc(C(=O)N/N=C/c3sccc3C)c3ccccc3n2)c(OC)c1 | -10.7% | 
29 | CC(C)OC(=O)c1ccc(NCc2cc(O)ccc2O)cc1Cl | -11.5% | 
30 | CN(C)S(=O)(=O)c1ccc(N2CCCC2)c(C(=O)N2CCN(S(=O)(=O)c3ccc(F)c(F)c3)CC2)c1 | -0.607% | 
31 | COc1ccc(NC(=O)C2Cc3c(-c4cccc(C(C)=O)c4)ccnc3O2)cc1 (stereo not drawn) | -8.31% | 
32 | CCOC(=O)c1ccc(NC(=O)CSc2nc(-c3ccc(OC)cc3)cc(C(F)(F)F)c2C#N)cc1 |  | 20.6 µM (active)
33 | Cc1ccc(-c2nc(C=Nc3ccc(O)cc3)c(O)o2)cc1 | -1.38% [at 46.1 µM] | 
34 | O=C(Cn1ncc(Cl)c(Cl)c1=O)NCC1CCCCC1 | -8.17% | 
35 | CCOc1c(Cl)cc(/C=N/NC(N)=S)cc1OC | -10.8% [at 46.1 µM] | 
36 | COc1ccc(OC)c2sc(NC(=O)CCS(=O)(=O)c3ccccc3)nc12 | 1.26% | 
37 | CC(=O)Nc1sc(/C(C#N)=C\c2cccc(Cl)c2)nc1-c1ccc(C)cc1 |  | 8.2 µM (active)
38 | COc1ccc(C(=O)N/N=C/c2cc(Br)ccc2O)cc1OC | 0.135% [at 46.1 µM] | 
39 | Cc1cc(/C=N/NC(=O)c2cc3ccccc3o2)c(C)n1C | -0.301% | 
40 | COC(=O)c1[nH]c2c(c1C(=O)OC)CCc1ccccc1-2 | -19.5% [at 46.1 µM] | 
41 | COc1ccc2c(C)cc(SCC#N)nc2c1 |  | 18.4 µM (active)
42 | COc1ccc(-n2c(O)c(/C=N/NS(=O)(=O)c3cccc([N+](=O)[O-])c3)c3ccccc3c2=O)cc1OC |  | 15.8 µM (active)
43 | CN1/C(=C/C=C(/C#N)C(N)=O)C(C)(C)c2ccccc21 | -16.1% | 
44 | c1ccc2c(c1)nc(N1CCOCC1)c1nnnn12 | 4.21% [at 46.1 µM] | 
45 | CCc1c(C)nc(SCC(=O)c2cccs2)c(C#N)c1C | -25.4% | 
46 | Cc1ccc([N+](=O)[O-])cc1-c1ccc(/C=C(\C#N)c2[nH]nc(N)c2C#N)o1 | -8.72% | 
47 | O=C(Nc1cc(=O)[nH]c(=O)[nH]1)c1cc(Cl)ccc1Cl | -6.68% | 
48 | N#CC1=C(N)Oc2cc(N)ccc2C1c1ccccc1 (stereo not drawn) | -1.01% | 
